SARS 3CLpro inh = SARS-CoV 3CLpro protease inhibitors, primary screen, biochemical, quenched FRET; 290,000 tested, 0.14% active; recombinant SARS-CoV 3CLpro, quenched FRET peptide cleavage; inhibition, % at 6 µM; Replicase polyprotein 1ab (Severe acute respiratory syndrome coronavirus), P0C6X7; AID 1706, 2009; in the data active means inhibition above about 12%
CCHF vOTU inh = CCHFV vOTU protease inhibitors, primary screen, biochemical, Pep-AMC substrate, fluorescence; inhibition, % at 11.5 µM; 370,000 tested, 0.55% active; Crimean-Congo hemorrhagic fever virus L polyprotein viral ovarian tumor (vOTU) protease …; in the data active means inhibition above about 30%
RecA splice inh = Mtb RecA intein splicing inhibitors, primary screen, biochemical, fluorescence, HTS; inhibition, % (no concentration beside the values); AID 2221, 2009; cell-free RecA intein splicing; 290,000 tested, 0.75% active; in the data active means inhibition above about 30%
Target sequence (P9WHJ3 whole entry, looked up, canonical isoform): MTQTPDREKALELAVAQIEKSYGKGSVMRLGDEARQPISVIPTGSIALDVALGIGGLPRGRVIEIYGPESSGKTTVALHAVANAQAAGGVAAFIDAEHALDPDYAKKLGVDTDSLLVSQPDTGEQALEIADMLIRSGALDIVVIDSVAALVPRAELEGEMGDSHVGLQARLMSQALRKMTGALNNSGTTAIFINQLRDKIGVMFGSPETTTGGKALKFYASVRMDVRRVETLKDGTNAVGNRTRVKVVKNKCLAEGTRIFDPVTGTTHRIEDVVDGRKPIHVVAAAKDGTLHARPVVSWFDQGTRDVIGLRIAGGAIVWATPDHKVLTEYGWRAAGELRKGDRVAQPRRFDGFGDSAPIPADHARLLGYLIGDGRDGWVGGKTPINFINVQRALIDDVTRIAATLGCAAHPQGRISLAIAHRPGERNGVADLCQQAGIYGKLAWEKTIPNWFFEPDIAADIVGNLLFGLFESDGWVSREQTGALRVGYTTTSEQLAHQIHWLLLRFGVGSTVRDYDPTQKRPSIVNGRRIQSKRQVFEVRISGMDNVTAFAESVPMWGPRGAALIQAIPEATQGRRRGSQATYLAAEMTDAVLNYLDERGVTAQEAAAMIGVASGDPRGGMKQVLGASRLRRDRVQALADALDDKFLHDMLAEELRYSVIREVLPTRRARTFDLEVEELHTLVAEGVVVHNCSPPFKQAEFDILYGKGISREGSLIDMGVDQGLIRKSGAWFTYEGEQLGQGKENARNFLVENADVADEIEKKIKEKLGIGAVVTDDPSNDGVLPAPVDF
VHR inh abs = VHR1 phosphatase inhibitors, primary screen, biochemical, absorbance, uHTS | AID 1654, 2009 | recombinant VHR phosphatase, pNPP absorbance | 290,000 tested, 0.52% active | inhibition, % at 13.3 µM; in the data active means inhibition above about 50%
Large screens that a line does not name were inactive. Hits are enriched below; roughly 1.5% of the tested compounds scored in any of these assays.

COC(=O)[C@]12C[C@H](CC(=O)NCc3cccs3)C(=O)N(Cc3ccccc3)C1=C[C@H](COCc1ccccc1)O[C@@H]2C	none (no result: SARS 3CLpro inh, RecA splice inh, VHR inh abs)
Cn1ccnc1SCC(=O)N1CCc2ccccc21	none
CC(C)C(=O)Nc1c(C(=O)N2CCN(c3ncccn3)CC2)oc2ccccc12	VHR inh abs 53
Cc1ccc(NC2CCCN(C(=O)CCN3CCOCC3)C2)cc1C (stereo not given)	VHR inh abs 53
Cc1ccc(NC2CCCN(C(=O)CCn3nccc3C)C2)cc1C (stereo not given)	VHR inh abs 54 (no result: RecA splice inh)
CCc1ccc(NC2=CC(=O)C(=O)c3ccccc32)cc1	none (no result: SARS 3CLpro inh, RecA splice inh, VHR inh abs)
N#Cc1c(NC(=O)c2ccccc2Cl)n(Cc2ccccc2)c2nc3ccccc3nc12	CCHF vOTU inh 101 (no result: RecA splice inh)
Cc1cccc(C)c1NC(=O)C(c1ccnc2ccccc12)n1c(=O)c(-c2ccco2)nc2ccccc21 (stereo not given)	none (no result: SARS 3CLpro inh, RecA splice inh, VHR inh abs)
COCCNC(=S)N(CCc1c(C)[nH]c2ccc(OC)cc12)Cc1ccco1	VHR inh abs 57
Cc1ccccc1S(=O)(=O)Cc1ccc(C(=O)NCc2ccccc2)o1	VHR inh abs 57
CCNC(=O)CC1C(=O)N(c2ccccc2)C(=O)N1CCOC (stereo not given)	none
O=C(NCCCN1CCCC1=O)c1c(O)nc2ccccn2c1=O	VHR inh abs 52
CCCC(=O)N(Cc1cc(=O)[nH]c2ccccc12)c1ccc(OC)cc1	none
Cc1nc(CNC(=O)CC2C(=O)NCCN2Cc2ccc(F)cc2)cs1 (stereo not given)	none
CCOc1ccc2c(c1)C(NC(C)=O)C(=O)N2CCN1CCOCC1 (stereo not given)	RecA splice inh 43
CNC(=S)N(CCc1c(C)[nH]c2ccc(OC)cc12)Cc1ccco1	VHR inh abs 57
COc1cc(Br)c(C2C(C#N)=C(N)Oc3n[nH]c(-c4cccnc4)c32)cc1OC (stereo not given)	RecA splice inh 57
COc1cc2[nH]c(C(=O)Nc3ccc(F)cc3)cc2c(OC)c1OC	VHR inh abs 53
Cc1ccc(N(CC(=O)N2CCCC2)S(C)(=O)=O)cc1C	VHR inh abs 58
Cc1c(/C=N/NC(=O)c2cccnc2)c2ccccn2c1C(=O)c1ccc(F)cc1	none (no result: CCHF vOTU inh)
COC(=O)[C@H]1C[C@@]2(C)c3ccccc3N[C@H]2N1	none (no result: SARS 3CLpro inh, RecA splice inh, VHR inh abs)
CC(C)COC(=O)n1ccc(C(=O)N2CCCCC2)n1	VHR inh abs 51
COc1ccc(C(=O)N/C(=C/c2cccs2)C(=O)NCCCn2ccnc2)cc1OC	VHR inh abs 53
O=C(NCc1ccccc1)c1ccc(CS(=O)(=O)Cc2ccc(F)cc2)o1	VHR inh abs 60
O=C1CCN(S(=O)(=O)c2ccccc2)CCN1CCOCc1ccc(Cl)cc1	none (no result: SARS 3CLpro inh)
CCOc1ccc(Oc2c(Cl)c(Br)nn(Cc3cccc4ccccc34)c2=O)cc1	none (no result: SARS 3CLpro inh, RecA splice inh, VHR inh abs)
COc1ccc(C(C)c2cn(C)c3ccccc23)cc1 (stereo not given)	none (no result: SARS 3CLpro inh, RecA splice inh, VHR inh abs)
CC(=O)Nc1ccc(C(CCCc2ccccc2)C2=CCCCC2)cc1 (stereo not given)	none (no result: SARS 3CLpro inh, RecA splice inh, VHR inh abs)
CC1CC(C)CN(C(=O)c2ccc3c(c2)N(Cc2ccccc2)CCS3)C1 (stereo not given)	RecA splice inh 35 (no result: CCHF vOTU inh)
COc1ccccc1Nc1n[nH]c(=S)s1	VHR inh abs 51
COc1cc(C(C#N)N2CCC(c3ccccc3)=N2)ccc1O (stereo not given)	none
O=C(CCc1ccccc1-c1ccccc1CCNC(=O)c1cccc(F)c1)NCc1ccccc1	none (no result: SARS 3CLpro inh, RecA splice inh, VHR inh abs)
Cc1ccccc1-c1cc(C(=O)NCc2cccc(C(F)(F)F)c2)n(CC2CC(c3cccnc3)=NO2)n1 (stereo not given)	none (no result: SARS 3CLpro inh, RecA splice inh, VHR inh abs)
CC(C)c1ccc(NC2CCCN(C(=O)CCN3CCOCC3)C2)cc1 (stereo not given)	VHR inh abs 51
COc1cc(OC)cc(C2C(C#N)=C(N)Oc3n[nH]c(-c4cccnc4)c32)c1 (stereo not given)	RecA splice inh 50
C/C(=N\Nc1ccccc1)c1cc2ccccc2oc1=O	none
CCc1[nH]nc(C(=O)N2CCCC(C(=O)c3cccc(C(F)(F)F)c3)C2)c1C (stereo not given)	VHR inh abs 52
Cc1cc2ccccc2c(=O)[nH]1	none
CCc1ccc(S(=O)(=O)Nc2c(NC3CCCCC3)c3ccccc3oc2=O)cc1	VHR inh abs 57 (no result: CCHF vOTU inh)
